# According to PubChem BioAssay (NCATS):
# Inconclusive results are not listed. Entries that show only a call come without a potency. The source made the active and inactive calls. The call rests on the fitted dose curve; in most records, active means well fitted curve in the direction sought with a large enough effect; inconclusive means small, poorly fitted or top-dose-only effect, or another doubt; inactive means no such curve, though single readings can be large; an effect the other way counts as inactive or inconclusive.
# Legend:
# [1] = qHTS assay to identify small molecule inhibitors of chordoma cells - UCH-1 (AID 1259355); further: nearly all actives have a fitted effect of over 55% in size; further: potency means the concentration at half of the fitted maximal effect; series mostly up to about 46 µM
# Procedure, shortened: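 Seed 800 cells per well; incubate overnight at 37 C, 5% CO2. Add test compounds (15 concentrations), then the auranofin–topoisomerase-agent combination. Incubate 48hr, add CellTiter-Glo, wait 30min, read luminescence.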
# [2] = qHTS assay to identify small molecule inhibitors of chordoma cells - UCH-2 (AID 1259356); further: potency means the concentration at half of the fitted maximal effect
# [3] = P-glycoprotein substrates identified in KB-3-1 adenocarcinoma cell line, qHTS therapeutic library screen (AID 1346986); further: nearly all actives have a fitted effect of over 60% in size
# Procedure, shortened: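 Counter-screen: cherry-picked hits retested in the KB pair and in HEK-293 pcDNA/MDR-19 cells ± tariquidar. Primary screen used 72 h CellTiter-Glo viability in KB-3-1 and KB-8-5-11.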
# [4] = P-glycoprotein substrates identified in KB-8-5-11 adenocarcinoma cell line, qHTS therapeutic library screen (AID 1346987); further: nearly all actives have a fitted effect of over 65% in size; further: potency means the concentration at half of the fitted maximal effect
# Procedure, shortened: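 KB-8-5-11: colchicine-selected sub-line of KB-3-1 over-expressing P-gp; assay medium lacked colchicine. 72 h drug exposure at 37 degree C, CellTiter-Glo.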
SMILES,Potency [1],Potency [2],Potency [3],Potency [4]
C=C[C@H]1CN2CC[C@H]1C[C@H]2[C@H](OC(=O)OCC)c1ccnc2ccc(OC)cc12,inactive,inactive,–,–
C[N+]1(C)CCCCC1COC(=O)C(O)(c1ccccc1)c1ccccc1 (configuration not stated),inactive,inactive,–,–
O=C1C[C@@H]2OCC=C3CN4CC[C@]56c7ccccc7N1[C@H]5[C@H]2[C@H]3C[C@H]46,inactive,inactive,inactive,inactive
CCC/C=C/C=C/C(=O)O[C@H]1/C(=C/C(=O)OC)C[C@H]2C[C@H]([C@@H](C)O)OC(=O)C[C@H](O)C[C@@H]3C[C@H](OC(C)=O)C(C)(C)[C@](O)(C[C@@H]4C/C(=C/C(=O)OC)C[C@H](/C=C/C(C)(C)[C@]1(O)O2)O4)O3,inactive,inactive,–,inactive
CC(=O)OCC(=O)[C@H]1CC[C@H]2[C@@H]3CC[C@H]4C[C@H](O)CC[C@]4(C)[C@H]3C(=O)C[C@]12C,inactive,inactive,–,inactive
Cc1cc(C)cc(C(=O)OC2C[C@H]3CC[C@@H](C2)N3C)c1 (some centres not stated),inactive,inactive,–,–
CNC(=O)Oc1ccccc1C(=O)Nc1ccccc1,inactive,inactive,–,–
Cc1ccccc1-n1c(C)nc2ccccc2c1=O,inactive,inactive,–,inactive
CC(C)(O)C1C2OC(=O)C1C1(O)CC3OC34C(=O)OC2C14C (configuration not stated),inactive,–,–,–
Clc1ccccc1Cl,inactive,inactive,–,inactive
Clc1ccc(C(Cn2ccnc2)OCc2csc3c(Cl)cccc23)c(Cl)c1 (configuration not stated),inactive,inactive,–,–
C#CCN1CC(=O)N(COC(=O)C2C(C=C(C)C)C2(C)C)C1=O (configuration not stated),inactive,inactive,–,–
C[C@@H](CO)NC(=O)[C@@H]1C=C2c3cccc4[nH]cc(c34)C[C@H]2N(C)C1,inactive,inactive,–,–
C[C@]12C[C@H]3S[C@H]3C[C@@H]1CC[C@@H]1[C@@H]2CC[C@]2(C)[C@@H](O)CC[C@@H]12,inactive,inactive,–,–
COc1ccc2c(c1OC)C(=O)OC2C1c2cc3c(cc2CCN1C)OCO3 (configuration not stated),inactive,–,–,–
CCC(C)(S(=O)(=O)CC)S(=O)(=O)CC,inactive,inactive,–,inactive
CCNCC(O)c1cccc(O)c1 (configuration not stated),inactive,inactive,–,inactive
CN1C2CCC1CC(OC(c1ccccc1)c1ccc(Cl)cc1)C2 (configuration not stated),inactive,inactive,–,–
O=[N+]([O-])c1cc(I)c(O)c(I)c1,inactive,inactive,–,–
CCN(CC)C(=O)N[C@H]1C[C@@H]2c3cccc4[nH]cc(c34)C[C@H]2N(C)C1,inactive,inactive,–,–
CCCN1CCCC2Cc3[nH]ncc3CC21 (configuration not stated),inactive,–,–,–
Oc1ccc2c3c1O[C@H]1[C@@H](O)CC[C@@]4(O)[C@@H](C2)N(CC2CCC2)CC[C@]314,inactive,inactive,–,–
C[C@]12CC[C@H]3[C@@H](CCC4=C(O)C(=O)CC[C@@H]43)[C@@H]1CC[C@@H]2OC(=O)CCC1CCCC1,inactive,inactive,–,–
O=C1CN=C(c2ccccc2)c2cc(Cl)ccc2N1CC1CC1,inactive,inactive,–,9.2 µM (active)

SMILES,Potency [1],Potency [2],Potency [3],Potency [4]
[N-]=[N+]=CC(=O)OCC(N)C(=O)O (configuration not stated),inactive,–,–,–
C#CC(C)(O)CC (configuration not stated),inactive,inactive,–,inactive
CCCCCCC(=O)O[C@H]1CC[C@H]2[C@@H]3CC[C@H]4CC(=O)C=C(C)[C@]4(C)[C@H]3CC[C@]12C,inactive,inactive,–,–
O=c1ccc2cc(O[C@@H]3O[C@H](CO)[C@@H](O)[C@H](O)[C@H]3O)c(O)cc2o1,inactive,inactive,–,inactive
CC[C@H](C)[C@H]1O[C@]2(C=C[C@@H]1C)C[C@@H]1C[C@@H](C/C=C(\C)[C@@H](O[C@H]3C[C@H](OC)[C@@H](O[C@H]4C[C@H](OC)[C@@H](O)[C@H](C)O4)[C@H](C)O3)[C@@H](C)/C=C/C=C3\CO[C@@H]4[C@H](O)C(C)=C[C@@H](C(=O)O1)[C@]34O)O2,inactive,inactive,–,–
CN1c2ccccc2C(NCCCCCCC(=O)O)c2ccc(Cl)cc2S1(=O)=O (configuration not stated),inactive,inactive,–,inactive
CCOC(=O)/C=C(C)/C=C/C[C@@H](C)CCCC(C)C,inactive,inactive,–,inactive
CCC1C(C)=NN=C(c2ccc(OC)c(OC)c2)c2cc(OC)c(OC)cc21 (configuration not stated),inactive,inactive,–,–
CN1[C@@H]2CC[C@H]1CC(OC1c3ccccc3CCc3ccccc31)C2 (some centres not stated),inactive,inactive,–,–
C=CC[C@]1(O)CC[C@H]2[C@@H]3CCC4=CCCC[C@@H]4[C@H]3CC[C@@]21C,inactive,inactive,–,–
O=C1C2CC=CCC2C(=O)N1SC(Cl)(Cl)Cl (configuration not stated),12.6 µM (active),–,–,–
O=[N+]([O-])c1ccc(F)c([N+](=O)[O-])c1,inactive,inactive,–,–
CCN(CC)CCO[C@H]1CC[C@@]2(C)C(=CC[C@@H]3[C@@H]2CC[C@]2(C)C(=O)CC[C@@H]32)C1,inactive,inactive,–,–
CC(=O)O[C@H]1C[C@H](O[C@H]2[C@@H](O)C[C@H](O[C@H]3[C@@H](O)C[C@H](OC4CC[C@@]5(C)[C@H](CC[C@@H]6[C@@H]5CC[C@]5(C)[C@@H](C7=CC(=O)OC7)CC[C@]65O)C4)O[C@@H]3C)O[C@@H]2C)O[C@H](C)[C@H]1O[C@@H]1O[C@H](CO)[C@@H](O)[C@H](O)[C@H]1O (some centres not stated),0.447 µM (active),0.259 µM (active),–,0.259 µM (active)
CCC(=O)O[C@]1(c2ccccc2)CCN(C)C[C@H]1C,inactive,inactive,–,inactive
ClC=C(Cl)Cl,inactive,inactive,–,inactive
Cc1ccccc1-n1c(CF)nc2ccc(N)cc2c1=O,inactive,inactive,–,inactive
CC(C)Nc1ccc(Nc2ccccc2)cc1,inactive,inactive,–,20.6 µM (active)
COC1=CC=C2[C@H]3Cc4ccc(OC)c5c4[C@@]2(CCN3C)[C@H]1O5,inactive,inactive,–,inactive
CC(C)CCC(=O)O[C@H]1CC[C@H]2[C@@H]3CCC4=CC(=O)CC[C@]4(C)[C@H]3CC[C@]12C,inactive,inactive,–,7.31 µM (active)
CCC1(c2ccccc2)C(=O)NC(=O)N(C(=O)c2ccccc2)C1=O (configuration not stated),inactive,inactive,–,inactive
CC(=O)Oc1ccc2c3c1O[C@H]1[C@@H](OC(C)=O)C=C[C@H]4[C@@H](C2)N(C)CC[C@@]341,inactive,inactive,–,inactive
NCC[C@H](O)C(=O)N[C@@H]1C[C@H](N)[C@@H](O[C@H]2O[C@H](CN)[C@@H](O)[C@H](O)[C@H]2N)[C@H](O[C@@H]2O[C@H](CO)[C@@H](O)[C@H]2O)[C@H]1O,inactive,inactive,–,inactive
O=c1[nH]cc(N(CCCl)CCCl)c(=O)[nH]1,inactive,inactive,–,inactive

SMILES,Potency [1],Potency [2],Potency [3],Potency [4]
CC(=O)OO,inactive,inactive,–,inactive
CCC1(CC)C(=O)NC(=O)N(C)C1=O,inactive,inactive,–,inactive
C[C@]12C=CC(=O)C=C1CC[C@@H]1[C@@H]2CC[C@]2(C)OC(=O)CC[C@@H]12,inactive,inactive,–,inactive
CO[C@H]1[C@@H](O)C[C@H](O[C@H]2[C@@H](O)C[C@H](O[C@H]3[C@@H](O)C[C@H](O[C@H]4CC[C@@]5(C)[C@H](CC[C@@H]6[C@@H]5C[C@@H](O)[C@]5(C)[C@@H](C7=CC(=O)OC7)CC[C@]65O)C4)O[C@@H]3C)O[C@@H]2C)O[C@@H]1C,0.355 µM [with auranofin plus four topoisomerase inhibitors] (active),0.058 µM (active),–,0.259 µM (active)
c1csc(C2(N3CCCCC3)CCCCC2)c1,inactive,inactive,–,inactive
C[C@]12CCC(=O)C[C@@H]1CC[C@@H]1[C@@H]2CC[C@]2(C)[C@@H](O)CC[C@@H]12,inactive,inactive,–,8.2 µM (active)
[O]=[Cd],inactive,inactive,–,inactive
C[N+]1([O-])[C@@H]2CC(OC(=O)[C@H](CO)c3ccccc3)C[C@H]1[C@@H]1O[C@@H]12 (some centres not stated),inactive,inactive,–,inactive
COCC(C)N(C(=O)CCl)c1c(C)csc1C (configuration not stated),inactive,inactive,–,inactive
[2H]C([2H])([2H])[C@H](N)Cc1ccccc1,inactive,inactive,–,inactive
C[C@]12CC[C@H]3[C@@H](CCC4=C(Cl)C(=O)CC[C@@]43C)[C@@H]1CC[C@@H]2O,inactive,inactive,–,13 µM (active)
CNC1(c2ccccc2Cl)CCCCC1=O (configuration not stated),inactive,inactive,–,inactive
C[C@]12CC[C@H](O)C[C@H]1CC[C@@H]1[C@@H]2CC[C@]2(C)[C@@H](c3ccc(=O)oc3)C[C@H]3O[C@]132,6.31 µM [with auranofin plus four topoisomerase inhibitors] (active),6.51 µM (active),–,1.84 µM (active)
O=C(C[C@@H]1NCCC[C@H]1O)Cn1cnc2cc(Br)c(Cl)cc2c1=O,inactive,inactive,–,inactive
O=[N+]([O-])c1ccccc1,inactive,inactive,–,inactive
O=Cc1ccco1,inactive,inactive,–,inactive
COc1ccc2c3c1O[C@H]1[C@@H](O)C=C[C@H]4[C@@H](C2)NCC[C@@]341,inactive,inactive,–,inactive
COc1ccc2c3c1O[C@H]1C(=O)CC[C@H]4[C@@H](C2)N(C)CC[C@]314,inactive,inactive,–,inactive
C[C@]12CC[C@H](OS(=O)(=O)O)CC1=CC[C@@H]1[C@@H]2CC[C@]2(C)C(=O)CC[C@@H]12,inactive,inactive,–,inactive
CC1(C)S[C@@H]2[C@H](N)C(=O)N2[C@H]1C(=O)O,inactive,inactive,–,inactive
C[C@@H](Cc1ccccc1)N(C)C,inactive,inactive,–,inactive
O=C/C=C/c1ccccc1,inactive,inactive,–,inactive
CCC1(c2ccccc2)C(=O)NC(=O)N(C)C1=O (configuration not stated),inactive,inactive,–,inactive
CC(C)CCON=O,inactive,inactive,–,inactive
